Measured values taken from paper PMC13494018.
A number with no mark means an inactive call. The rule behind the calls is not given here.

B1: design_598_15ab41e9-cad4-4381-8935-81f74b313fe8_1541_dldesign_0_cycle1_af2pred (protein)
chain: AEQEKKDEEYKEKAKKGEELAKKAKERAEKNKDDKGVLGSQAELAEHIAKALKKAAEEASEEVKPELKAAAEKAKKVAKYAEELA
B2: design_598_15ab41e9-cad4-4381-8935-81f74b313fe8_1648_dldesign_0_cycle1_af2pred (protein)
chain: KKEEAKKELLEKVKKLEEEGEKLLEEKTPKEARAKALEKGKEIMKEAEKAIKDPETKEAGKEAKKKAAEAMAKLYEKAAEKEAKE
B3: design_598_15ab41e9-cad4-4381-8935-81f74b313fe8_1668_dldesign_0_cycle1_af2pred (protein)
chain: KEKVKKELEESKKELEKTLEKIKELVSSLPEEEREALAKGLVDPKTALEAAKKIAEAVGKEGANAAQEAISERRAIEQYEKILE
B4: design_598_15ab41e9-cad4-4381-8935-81f74b313fe8_1677_dldesign_0_cycle1_af2pred (protein)
chain: DVAALIAKAAALVDDPSKAAEALKYLVAAREKALSEGDAAALKQIAAVAAEGAKKAPPEYAKGFKLLANTAKSIAEDLEK
B5: design_598_15ab41e9-cad4-4381-8935-81f74b313fe8_1691_dldesign_0_cycle1_af2pred (protein)
chain: DKEAEAKKIEAAAKKNAEAALADAEKAKEYAKAGDKSKAKQYSESAKIYLELAGTAAKKGAGYPTAPEIKKLYEDTKAKVEEILKEA
B6: design_598_15ab41e9-cad4-4381-8935-81f74b313fe8_1727_dldesign_0_cycle1_af2pred (protein)
chain: SAAQLAASAKGRLLAVADYARAKGISEEAAELAEKAAEADVATAAELAEKAAKLLEEAGDEKLAERARKAAEKLKKAAKE
B7: design_598_15ab41e9-cad4-4381-8935-81f74b313fe8_1756_dldesign_0_cycle1_af2pred (protein)
chain: GFKEEAEKKMEKVLEEAKKASVKEAATIVREAYAELKGIGHLLEKKGKKEEGKFAEEVAKKVLEEGKKIVEEKAAA
B8: design_598_15ab41e9-cad4-4381-8935-81f74b313fe8_1784_dldesign_0_cycle1_af2pred (protein)
chain: ADEEGKKLVKEKLEEAKKALEKAKAGDKKEALDAASTATRNAHKIEAFAKAVPVSEEVVKLAKEAVKELEKYEEKAAKLLAK
B9: design_598_15ab41e9-cad4-4381-8935-81f74b313fe8_1969_dldesign_0_cycle1_af2pred (protein)
chain: AAAAAKKAQAKKLVGLGLFYYLDYLAGGPESSKEKGDAYYAAAAALDPATAAEAKAKADKIAARFKKDVEEAKK
B10: design_598_15ab41e9-cad4-4381-8935-81f74b313fe8_2011_dldesign_0_cycle1_af2pred (protein)
chain: KLEEYKKKIKEKAKEMGKSLDPEERKKLLEEIKKLAKEASKELGEKEEIEKFAAEEAHEGLEQASENRFKS
B11: design_598_15ab41e9-cad4-4381-8935-81f74b313fe8_2059_dldesign_0_cycle1_af2pred (protein)
chain: GEKEELKEKAKKLKELAKKAVEKAKKAAEENPEAKPLAEKAKELAEEAIKLAEEGTKESLEKAAKILQELREVTAEAEFIARKG
B12: design_598_15ab41e9-cad4-4381-8935-81f74b313fe8_2180_dldesign_0_cycle1_af2pred (protein)
chain: AEAAEKAAAKAVINEAYDLLGSSTAEEALKYAEEKAKEAKAAGKKIVADAAEKTAKVLKRIAEDEKEAKK
B13: design_598_15ab41e9-cad4-4381-8935-81f74b313fe8_2298_dldesign_0_cycle1_af2pred (protein)
chain: SKKAEQTLFRAEALGEAVTEAAEQLDPALGARVRERAKELIERAKKDGTLEAAEKALEEMRRLAEEVRAAIEAA
B14: design_598_15ab41e9-cad4-4381-8935-81f74b313fe8_2338_dldesign_0_cycle1_af2pred (protein)
chain: AEEKAKELYAKGEKLYKEGLKADKETGKEYFTKAAEYFKAAAEEFKKAGNVVGAGYAESKAERAKEAAELL
B15: design_598_15ab41e9-cad4-4381-8935-81f74b313fe8_2343_dldesign_0_cycle1_af2pred (protein)
chain: ASEELWKKAQEIATKAVAAAQARYAAEGKYEELDKDIDKIYELAVEAAKEGEEGLKKLEEMRKEAEEAAKKALEAA
B16: design_598_15ab41e9-cad4-4381-8935-81f74b313fe8_2408_dldesign_0_cycle1_af2pred (protein)
chain: ELELLKERAELYERAAKAAEAGKLGAGIRLAAIAEDLIDLELGKKKEKELKASSREEALKILKKEAEKYKAKAKELA
B17: design_598_15ab41e9-cad4-4381-8935-81f74b313fe8_2441_dldesign_0_cycle1_af2pred (protein)
chain: AKEKAEELAKKAREGIERAERRVEEGKKKSKKDAAIYSYSAAELLDSVAAGIVKELLKEDPELGKKVAEEVEKAREEALKEAEKYES
B18: design_599_7ce25d4d-e004-4b84-a16f-baf856d943ab_80_dldesign_0_cycle1_af2pred (protein)
chain: SKAAEKAEAQKAKEEATKAAEEAAKEAKKAGLEDLAKYLENAKKTADAKAQASSDPAEAKKYYEKYKATATRLLEDLKKAE
B19: design_599_7ce25d4d-e004-4b84-a16f-baf856d943ab_135_dldesign_0_cycle1_af2pred (protein)
chain: MEEEEGEKKVEEAKKKLSAALYEYADMSVNEETLKEGRKKVEEAVKEALELGKKSTPETAEKLKKAAEKALKVAERIEEAS
B20: design_599_7ce25d4d-e004-4b84-a16f-baf856d943ab_160_dldesign_0_cycle1_af2pred (protein)
chain: AVKEQTEKTVAATRAAAEAVPEYGEELEKGARVIERLVKDGFLEGAIDVANAIAKFSREVAAEVSEEQAAILKEAADLAEELAKLAK
B21: design_599_7ce25d4d-e004-4b84-a16f-baf856d943ab_173_dldesign_0_cycle1_af2pred (protein)
chain: SEAEKVIEEARKKAEEAREFIKKIREEGGNPEAAELALQALSHFKAAEALAKSGENLESAKKHLEEGKKLLEEAKELYE
B22: design_599_7ce25d4d-e004-4b84-a16f-baf856d943ab_219_dldesign_0_cycle1_af2pred (protein)
chain: MDPAELAAAKQAEAEAIIAETKAKAEKYIEEAKKSKKYVEALQYVGRAEVLLDSTVSYLTKNVGPEAGEKAQEIADKTVKEGFEIVKK
B23: design_599_7ce25d4d-e004-4b84-a16f-baf856d943ab_284_dldesign_0_cycle1_af2pred (protein)
chain: AEVEAFKAAAEKYYKKAKEYFEKAKKTGSKSLYLKGASYAELALHNLENAAKAAAAKDPAEGAKLQKELKETKEELDKLYEEARKAAV
B24: design_599_7ce25d4d-e004-4b84-a16f-baf856d943ab_290_dldesign_0_cycle1_af2pred (protein)
chain: SEARRERLRAEAEEAIEKLKEAAKQAFEAGNGEAALVAVRAAARARRLLADPATVEEGLRVAKEGLEKAEKLLKE
B25: design_599_7ce25d4d-e004-4b84-a16f-baf856d943ab_347_dldesign_0_cycle1_af2pred (protein)
chain: AEAEKAKATADAKKEAKAFAEEAKKKAEEASKGTPEDVKKERDKVAAEFDKKIAEAAGNPEAAAAYAEARHEAKAEYDLAYVKAK
B26: design_599_7ce25d4d-e004-4b84-a16f-baf856d943ab_358_dldesign_0_cycle1_af2pred (protein)
chain: HMKYIELLDRINKVSKELQEAYKEASKDPENKPKVEELAKEASELRDKGYDEPEKAEEYLKKMEELAKEMKKLAKE
B27: design_599_7ce25d4d-e004-4b84-a16f-baf856d943ab_360_dldesign_0_cycle1_af2pred (protein)
chain: TAAITEARDAAVEARGDVELAKAKNAKAEEYEKAAKKAEEAKKKLKEVLETVELSEEERETAERMIEAMERAAEEARKLAKEKK
B28: design_599_7ce25d4d-e004-4b84-a16f-baf856d943ab_378_dldesign_0_cycle1_af2pred (protein)
chain: AAAAILAATDAEVAAILAKGAEEIAKAAKEEGPEAAKKVATEVLEKANDVIAEGGVKAGLSAKEISARINAAQKEVRAIAEKAIEAAA
B29: design_599_7ce25d4d-e004-4b84-a16f-baf856d943ab_441_dldesign_0_cycle1_af2pred (protein)
chain: GKKEEAEKKMKKAYEKMKKLAEEAGKAKDPKEAYEYLLKIEEVGAEAINYAAKIGDKETAREAAKKYRELFREAVKKAQAAGKA
B30: design_599_7ce25d4d-e004-4b84-a16f-baf856d943ab_451_dldesign_0_cycle1_af2pred (protein)
chain: EKITAVNEAEAYLEALKHAAEVLTKIDPSLKPEAEKAIKEGEKLVKEAKEGNAETAKKAAEEIRKLLKEVIELGKKAKA
B31: design_599_7ce25d4d-e004-4b84-a16f-baf856d943ab_506_dldesign_0_cycle1_af2pred (protein)
chain: MEEEKKAIEEAKERAKEIAEKAVKEAKKAKTPKEISEAIREMVRKLRELVKEVREKYSEETAEKVKEIAAKERLKAVDEIAAAK
B32: design_599_7ce25d4d-e004-4b84-a16f-baf856d943ab_519_dldesign_0_cycle1_af2pred (protein)
chain: MEAALEALKKAAAEAANLVYDAADIGAEEAEKAAKEAIKKIKDTATPELAPLAKEYAEKLGKTAERLIENNKYGEELKK
B33: design_599_7ce25d4d-e004-4b84-a16f-baf856d943ab_718_dldesign_0_cycle1_af2pred (protein)
chain: SELTEKVNKEADELRKRAREIGETARRLAEEAAKHDPAAAEEIRRLASLSIQKLFEGDEEEAERYWEEAVALAKAAVA
B34: design_599_7ce25d4d-e004-4b84-a16f-baf856d943ab_748_dldesign_0_cycle1_af2pred (protein)
chain: SKEEIKKQSELMKKATRYVKEAGKAAKVLGEEGKKKVEEMVKLRDQAADSDVETAKKLTEEIEKEAEEVIKKAEEKEK
B35: design_599_7ce25d4d-e004-4b84-a16f-baf856d943ab_845_dldesign_0_cycle1_af2pred (protein)
chain: NELEKAAKAAEAVAKALRAAAEAGPTPESLAAVEALAKEAAKVDEAAADIARAAVAAARADPARAAEALRRGARIAKRLAEDYKKAI
B36: design_599_7ce25d4d-e004-4b84-a16f-baf856d943ab_928_dldesign_0_cycle1_af2pred (protein)
chain: AAAKEEAEKRAKKALEEGEKAAKEIEKSNAEEARKIAKEFREKAKELVADPEASPEEKKALAEGAQKAYEAAAEKEAKE
B37: design_599_7ce25d4d-e004-4b84-a16f-baf856d943ab_929_dldesign_0_cycle1_af2pred (protein)
chain: GLDAVTDALAEAFYASREIEKIDPELGKELLEYAKELAKKAIAGTPEAAKKLAEEIKKKTEEKLKEAEEKAKKE
B38: design_599_7ce25d4d-e004-4b84-a16f-baf856d943ab_1040_dldesign_0_cycle1_af2pred (protein)
chain: EKLKERYKAAAKNLEKAAESKDKNEAKALIGRAEALALNASADPAAPEIAKLADEALEAVYKDLEKGKELAKKAAEKAKEAAA

Biological target: VTCN1, Q7Z7D3
Sequence (Q7Z7D3 whole entry): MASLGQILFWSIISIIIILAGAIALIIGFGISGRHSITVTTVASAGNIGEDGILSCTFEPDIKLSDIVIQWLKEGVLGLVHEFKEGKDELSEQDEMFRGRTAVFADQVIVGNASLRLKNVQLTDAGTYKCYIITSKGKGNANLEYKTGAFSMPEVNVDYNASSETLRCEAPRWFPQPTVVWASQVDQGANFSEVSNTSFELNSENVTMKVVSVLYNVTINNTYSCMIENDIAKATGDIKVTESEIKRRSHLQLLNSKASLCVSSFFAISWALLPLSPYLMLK

Row | Binder | binding in a display sort
1 | B1 | not found
2 | B2 | not found
3 | B3 | not found
4 | B4 | not found
5 | B5 | not found
6 | B6 | not found
7 | B7 | not found
8 | B8 | not found
9 | B9 | not found
10 | B10 | not found
11 | B11 | not found
12 | B12 | not found
13 | B13 | not found
14 | B14 | not found
15 | B15 | not found
16 | B16 | not found
17 | B17 | not found
18 | B18 | not found
19 | B19 | not found

Row | Binder | binding in a display sort
20 | B20 | not found
21 | B21 | not found
22 | B22 | not found
23 | B23 | binds (active)
24 | B24 | not found
25 | B25 | not found
26 | B26 | not found
27 | B27 | not found
28 | B28 | not found
29 | B29 | not found
30 | B30 | not found
31 | B31 | not found
32 | B32 | not found
33 | B33 | not found
34 | B34 | not found
35 | B35 | not found
36 | B36 | not found
37 | B37 | not found
38 | B38 | not found
